Experimental data reported in the supplement of paper PMC10338343.
± gives the standard deviation.

Test system: MILI (PIWIL2) piRISC loaded with L1MC piRNA (26 nt)
Assay: pre-steady-state target cleavage rate (min^-1); guide: L1MC piRNA 5'p-UAACUAAAUACUAUGCAAGCUGUAGG; MIWI and MILI are mouse PIWI proteins and EfPiwi is from a freshwater sponge; tags in brackets are library labels; higher = faster piRNA-guided slicing of the target
Details: auxiliary factor: none (no GTSF1)
How it was run: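 In this Cleave-'n-Seq assay, uncleaved targets were sequenced and normalised to depth and to weakly complementary targets. They came from a transcribed, DNA-blocked target RNA library […] mixed with 1 nM active affinity-purified piRISC carrying one synthetic guide, with or without 500 nM GTSF1 partner protein, in HEPES–potassium acetate buffer at 33 °C for 0–8 or 0–960 min. After three trials were pooled and k3 was capped at 0.0001 min^-1, the pre-steady-state cleavage rate was obtained from a burst-and-steady-state fit.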
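Further: 1 nM active piRISC with 0.1 nM target library at 33 °C single turnover.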

Sequence	pre-steady-state target cleavage rate
UCCUGGAUCACGUUGCAUAGUAUUUAGAAA	0.00275 ± 0.0027
UCCUGGAUCAGCUUGCAUAGUAUUUGAGUUA	0.00502 ± 0.0022
UCCUGGAUGAGCAUGCAUAGUAAUUAGUUA	0.00824 ± 0.0028
UCCUGGAUGUGCUUGCAUAGUAUUUAUGUUA	0.0053 ± 0.0027
UCCUGGAUCAGCUUGCAUAGUAUUAACUUA	0.00289 ± 0.0028
UCCUGGAACUGCUUGCAUAGUAUUUACUUA	0.00292 ± 0.0023
UCCUGGAUGUCGAUGCAUAGUCUUUAGUUA	0.00627 ± 0.002
UCCUGGAUGUGCUAGCAUAGUAAUUAGUUA	0.00598 ± 0.0021
UCCUGGAUGUCGAUGCACAGUAUUUAGUUA	0.00443 ± 0.0024
UCCUGGAACAGGAAGCAUAGUAUUUAGUAA	0.00297 ± 0.0027
UCCUGGAUGUCCUUGCGUAGUAUUUAGUUA	0.0122 ± 0.0025
UCCUGGAUGUCGAUGCAUAGUGAUUUAGUUA	0.00429 ± 0.0023
UCCUGGAUCAGCUUGCAUCGUAUUUAGUUA	0.00789 ± 0.0027
UCCUGGAUGUGCUUGCAUUGUAUAUAGUUA	0.00543 ± 0.0026
UCCUGGUACAGCUUGCAUAGUUAAUAGUUA	0.00424 ± 0.0026
UCCUCCUACAGCUUGAUAGUAUUUAGUUA	0.00404 ± 0.0022
UCCUGGUACAGCUUGCAUAGUUUUUAGUUA	0.00579 ± 0.0038
UCCUGCUACAGCUUGCUUAGUAUUUAGUAA	0.00316 ± 0.0023
UCCUGGUACAGCUUGCAUAGUACUUAGUUA	0.00401 ± 0.0032
UCCUGGAUGUCGUUGCAUUGUAUUUAGUUA	0.00572 ± 0.0024

Sequence	pre-steady-state target cleavage rate
UCCUGGAUCAGCUUGCAUAGUAUAAAGUUA	0.00561 ± 0.0029
UCCUCCUAGCAGCUUGCAUAGUAUUUAGUUA	0.011 ± 0.0028
UCCUGGAUCAGCUUGCAUAGAUUUUAGUUA	0.00395 ± 0.0023
UCCUGGAACAGCUUGGUUAGUAUUUAGUUA	0.0126 ± 0.0037
UCCUGGAUGUCCUUGCAUAGUAAAUAGUUA	0.00497 ± 0.0022
UCCUGGAUGUCCUCGCAUAGUAUUUAGUUA	0.00777 ± 0.0022
UCCUGGAUGUGCUUGCAGAGUAUUUAGUUA	0.00711 ± 0.0023
UCCUGGAUGUGCUUGCAAUGUAUUUAGUUA	0.0111 ± 0.0028
UCCUGGAACUCGUUGCAUAGUAUUUAGUAA	0.00378 ± 0.002
UCCUGCUACAGCUUGCAUAGUAUAUAGUUA	0.00382 ± 0.0029
UCCUGGAUGAGCAUGCAUAGUUUUUAGUUA	0.00788 ± 0.0023
UCCUGGAUGAGCUAGGAUAGUAUUUAGUUA	0.00494 ± 0.0027
UCCUGGAUGAGCUUGCAUUGUAUAUAGUUA	0.00388 ± 0.0029
UCCUGGAUCAGCUUGCAUAGUAUUUAGUA	0.00426 ± 0.0027
UCCUCGUACAGGUUGCAUAGUAUUUAGUUA	0.00988 ± 0.0022
UCCUGGAUGAGGUUGCAUAGUUUUUAGUUA	0.00583 ± 0.0024
UCCUGGUACAGCUUGCAUAGUCAUUUAGUUA	0.00451 ± 0.0041
UCCUGGAUGUGCAUGCAUAGUAAUUAGUUA	0.00833 ± 0.002
UCCUGGAUGUCGAUGCAUAGUAUUAAGUUA	0.0035 ± 0.0025
UCCUGGUACAGUCUUGCAUAGUAUUUAGUUA	0.0122 ± 0.0047
